Compounds with a hit are over-represented: about 2.8% of the library has one in this group of screens.
Peg3 promoter: Peg3 promoter activity inhibition; inhibition, % at 20 µM; HeLa PEG-Prom luciferase reporter, luminescence, overnight; 360,000 compounds, 1.7% hits;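 active = inhibition of at least 50% at 20 µM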
CF NFkB inh: inhibitors of cystic fibrosis induced NF-kB | KKLEB NF-kB-GFP reporter, PAF-induced, GFP fluorescence overnight | inhibition, % at 5 µM | 360,000 compounds, 0.86% hits;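 active = at least 50% inhibition at 5 µM, scaled per plate between neutral and stimulator controls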;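 note: PAF is a Pseudomonas aeruginosa culture filtrate used as stimulus; plate controls were PAF-stimulated DMSO wells for no effect and unstimulated DMSO wells for full effect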
HIF-2a block: blocks HIF-2a reporter activity; 786-0 RCC cells HIF-2a reporter, luciferase luminescence, overnight; inhibition, % at 18.8 µM; 360,000 compounds, 0.72% hits; AID 624352;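 active = inhibition of the luminescence signal of 40% or more relative to plate controls, in a single-dose primary screen at 18.75 µM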
MITF TRPM1 inh: reduces MITF-dependent TRPM1 promoter luciferase signal. 330,000 compounds, 0.83% hits. AID 488899. inhibition, % at 12.5 µM. SK-MEL-5 TRPM1 promoter luciferase, 24 h;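 active = mean inhibition across replicates of 60% or more, whatever share of single replicates reaches that level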
KKLEB tox: counter-screen for CF NF-kB inhibitors: cytotoxicity. KKLEB CF airway cells viability, ATPlite luminescence, overnight; hits give low values; cells stimulated with P. aeruginosa culture filtrate. activity change (cytotoxicity), % at 5 µM. 360,000 compounds, 0.36% hits;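 active = corrected activity change at or below -50% at 5 µM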
Shn3 3UTR inh: Schnurri-3 reporter inhibition in Clone20 osteoblasts. 360,000 compounds, 0.52% hits. Clone20 osteoblast Shn3 3'UTR firefly luciferase, 24 h. inhibition, % at 12.5 µM;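 active = mean inhibition of at least 75% with every replicate also reaching 75%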;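 note: 0% = median of neutral control wells and 100% = pilot-screen positive control compound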
CF NFkB inh conf: CF NF-kB inhibition confirmation, single concentration; shares compounds with CF NFkB inh; KKLEB CF airway cells, PAF-induced NF-kB-GFP fluorescence, overnight; inhibition, % at 5 µM; 1,300 compounds, 64% hits; AID 602472; in the data active = inhibition above about 40%;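 note: stimulus PAF is a Pseudomonas aeruginosa filtrate and not platelet activating factor; plate controls were DMSO wells with stimulus for no effect and unstimulated DMSO wells for full effect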
* = called active by the depositor; . = not tested or not shown.

SMILES | Peg3 promoter | CF NFkB inh | HIF-2a block | MITF TRPM1 inh | KKLEB tox | Shn3 3UTR inh | CF NFkB inh conf
CCOC(=O)Cc1csc(NC(=O)C(NC(=O)C2CCC(C)CC2)C(C)C)n1 (stereo not drawn) | 7.8 | 1.0 | 4.1 | . | 5.4 | 36.3 | .
CC1(NC(=O)CCc2nc3ccccc3c(=O)[nH]2)CCS(=O)(=O)C1 (stereo not drawn) | 5.4 | -7.8 | 18.5 | -6.7 | -3.0 | -7.0 | .
COCCCNC(=O)c1ccc(S(=O)(=O)c2ccc(Cl)cc2)c(NC(C)=O)c1 | 19.7 | -12.9 | 7.7 | -10.9 | 21.0 | -17.6 | .
CCOc1cc2c(cc1O)C(=NOC)CC1C2CCC2(C)C(O)CCC12 (stereo not drawn) | -2.9 | 51.5* | 13.9 | 32.9 | -16.9 | 20.4 | 75.7*
O=[N+]([O-])c1cccc(/C=N/Nc2nnc(-c3ccccc3)c(-c3ccccc3)n2)c1 | 12.1 | 19.7 | 18.3 | -8.2 | 7.1 | 7.4 | .
COc1cc(CC(=O)N2CCN(C(=O)C3CCCO3)CC2)cc(OC)c1OC (stereo not drawn) | 10.0 | 6.7 | 3.6 | 6.4 | 6.5 | -6.2 | .
Cc1ccc(C(O)c2ncc(-c3ccccc3C(F)(F)F)[nH]2)cc1F (stereo not drawn) | 13.2 | -4.9 | 1.9 | . | 4.6 | 9.3 | .
Cc1ccc(-c2cc(C(=O)N(C)Cc3cnn(C)c3C)c3cc(Br)ccc3n2)cc1 | -16.9 | 66.9* | -42.6 | 0.9 | -6.7 | -0.3 | 58.1*
CCn1nc(C)c(NS(=O)(=O)c2ccccc2)c1C | 9.9 | 0.0 | -2.3 | 13.7 | 2.7 | 6.7 | .
COc1ccc(Cc2noc(CN3CCN(Cc4csc(C)n4)CC3)n2)cc1OC | 8.2 | -1.8 | 16.8 | -12.1 | -0.9 | -2.4 | .
COc1cccc2c(SCC(=O)N/N=C/c3ccccc3)cc(C)nc12 | 27.4 | 54.5* | 31.3 | 16.7 | -29.0 | 8.7 | 60.6*
Cc1ccccc1NC(=O)c1nc(S(C)(=O)=O)ncc1Cl | 104.8* | 79.1* | -39.2 | 27.6 | -0.6 | 97.5* | 54.7*
O=C(COc1ccc(Cl)cc1)Nc1ncc([N+](=O)[O-])s1 | -111.2 | 57.0* | -239.5 | -11.7 | -49.2 | -29.9 | 75.3*
Cc1ccc(NC(=S)NC(NC(=O)c2ccccc2)C(Cl)(Cl)Cl)c(C)c1 (stereo not drawn) | 35.0 | -0.9 | 30.6 | 0.3 | 18.7 | 1.1 | .
CCOC(=O)[C@@H]1[C@H]2COc3ccc(Br)cc3[C@H]2N2C(=O)N(c3ccc(C)cc3)C(=O)[C@]12C | 13.2 | 50.8* | 16.7 | 7.2 | -10.8 | -21.2 | 41.9*
CC1(C)COC(/C=C/c2cccc([N+](=O)[O-])c2)=N1 | -28.8 | 51.7* | -35.1 | 32.8 | -14.4 | -41.6 | 38.6
Cc1cc(C)cc(N2C(=O)CC(Sc3nnnn3-c3ccccc3)C2=O)c1 (stereo not drawn) | 108.2* | 56.6* | -11.1 | 11.0 | -17.1 | 88.1* | -1.4
Cc1cc(C)c(C(N)=O)c(Nc2cccc3ccccc23)n1 | -3.6 | 50.4* | 8.2 | 25.5 | -8.0 | -14.9 | 24.1
O=C(Nc1ccnn1C1CCN(C2CCOCC2)CC1)c1cccc(F)c1 | 23.7 | -7.5 | 3.3 | 5.3 | 2.2 | 8.5 | .
N=c1c(S(=O)(=O)c2ccc(Br)cc2)cc2c(=O)n3ccccc3nc2n1Cc1ccco1 | 41.1 | 82.3* | 12.7 | 6.2 | -18.2 | 1.7 | 11.5
CCc1cc(Cn2nc(-c3ccccc3)cc2C(=O)NCc2cccc(Br)c2)on1 | 30.6 | 24.9 | 14.1 | 0.8 | -0.4 | 3.4 | .
COCCn1c(N)c(S(=O)(=O)c2cccs2)c2nc3ccccc3nc21 | 12.5 | -7.0 | 14.2 | -11.0 | 8.7 | -20.5 | .
COC(=O)N1C(=O)[C@@](c2ccccc2)(C2CCCCC2)N1C(=O)OC | 83.7* | 66.2* | 24.1 | 20.6 | -24.2 | 21.9 | 48.7*
O=C(Nc1ccc(Oc2ccccc2)cc1)c1ccc2sc([C@H]3C[C@H](O)[C@@H](CO)O3)nc2c1 | -27.0 | 53.5* | -96.9 | . | 6.5 | 37.3 | 45.7*
ON=C1c2ccccc2-c2ccccc21 | -76.9 | 62.3* | -12.0 | -2.6 | 3.5 | -6.9 | 52.8*

Compound activity as filed in PubChem BioAssay.
